TRAIL sens C8: caspase-8 TRAIL sensitization; NB7+C8 cells + TRAIL, ATPlite viability luminescence; inhibition (viability loss, TRAIL sensitization), % at 10 µM; 360,000 tested, 1% active; AID 624354;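 active = compounds causing at least 50% loss of cell viability in the single-dose screen, relative to plate controls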
PPC-1+TRAIL kill: PPC-1 cancer cell killing with TRAIL present | PPC-1 cells + TRAIL, ATPLite viability luminescence | cell killing (% activity), % at 4 µM or 5 µM | 220,000 tested, 0.41% active;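 active = cell killing above 50% in the first pass at 4 µM, then a duplicate retest at 5 µM averaging 50% or more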
STAT3 inh: STAT3 signaling inhibition; U3A cells, IL-6 STAT3-luciferase reporter, luminescence; host cell line lacks STAT1; inhibition, % at 5.5 µM; 190,000 tested, 0.89% active;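 active = inhibition above the mean inhibition across all screened compounds plus 3 SD, cut at about 44% in these data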
STAT1 blocker: reduces IFN-gamma driven STAT1 reporter signal. 200,000 tested, 0.35% active. inhibition, % at 5.5 µM. NIH 3T3 STAT1-luciferase reporter, luminescence;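 active = inhibition above a set limit, the mean inhibition across all tested compounds plus 3 SD, cut at about 34% in these data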
Platelet DG rel: modulates dense granule release in human platelets; human platelet-rich plasma, SFLLRN dense granule ATP release, luminescence; inhibition, %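 (compounds screened at 7.5 µM in platelet-rich plasma)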; 300,000 tested, 0.22% active;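 active = mean replicate score, as percent of positive control, at or above 50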
Hits are given with their value; 0 = inactive; - = not tested or not shown. Hits are enriched below; roughly 1.6% of the tested compounds scored in any of these assays.

SMILES	TRAIL sens C8	PPC-1+TRAIL kill	STAT3 inh	STAT1 blocker	Platelet DG rel
Cn1c(=O)oc2cc(S(=O)(=O)NC3CCN(Cc4ccccc4)CC3)ccc21	0	-	0	0	52
COCCCNC(=O)c1cccc2c(-c3ccnn3C)coc12	0	-	-	-	-
Cc1ccc(C(=O)Nc2nc(=O)n(C(=O)c3ccccc3Cl)s2)cc1	0	0	0	0	0
O=C(NC(=S)Nc1nc2c(s1)CCCC2)c1ccccc1	71	0	0	0	0
Cc1ccc(NC(=O)COC(=O)C2=NNC(=O)CC2)c(Br)c1	0	-	-	-	-
C#CCOCCOCCOCCNc1nc(N2CCN(C(=O)[C@H](CCC(=O)O)n3cc([C@@H](N)[C@H](C)CC)nn3)CC2)nc(N2CCN(C(=O)[C@H](CCCCN)n3cc([C@@H](N)CC(N)=O)nn3)CC2)n1	0	-	-	-	-
O=C(O)c1cccc(NC(=S)N/N=C/c2cccc(O)c2)c1	0	0	60	43	0
O=C(Nc1cccc(/C=C/c2nc3ccccc3c(=O)[nH]2)c1)c1ccccc1Cl	0	0	-	-	0
Cc1ccc(C(=O)N/N=C\c2ccccc2[N+](=O)[O-])cn1	52	-	0	0	0
Cc1cc2nc(-c3cccnc3SCC(=O)NCc3ccco3)[nH]c2cc1C	61	-	0	0	0
C[C@@H]1CN([C@@H](C)CO)C(=O)CCCn2nncc2CO[C@@H]1CN(C)C(=O)c1ccncc1	0	-	-	-	-
CC(=O)NC(c1ccccc1)c1nc(-c2ccc(F)c(Cl)c2)cs1 (centres undefined)	0	-	-	-	-
COc1ccc(/C=N/n2c(C)nc3ccccc3c2=O)cc1	0	-	-	-	0
Cc1ccc(S(=O)(=O)N2CCCCC2)cc1NC(=O)Cn1ncc(Cl)c(Cl)c1=O	96	-	-	-	-
COc1ccc(S(=O)(=O)N(C)C[C@@H]2Oc3cc(C#CC4CCCCC4)ccc3S(=O)(=O)N([C@@H](C)CO)C[C@@H]2C)cc1	0	-	-	-	-
Cc1cc(NC(=O)CN2C(=O)NC(c3ccccc3)(c3ccc(C)c(C)c3)C2=O)no1 (centres undefined)	0	-	-	-	-
CC(C)(C)C(=O)Nc1ccc(NC(=O)c2ccco2)nc1	95	-	-	-	0
CC(=O)c1cccc(-c2ccnc3c2CC(C(=O)Nc2cccc(NS(C)(=O)=O)c2)O3)c1 (centres undefined)	76	-	-	-	-
COc1ccc(N=C(C)C2=C(O)c3ccccc3C2=O)cc1	70	63	0	0	0
CC/C(C)=N\N=C\c1c(O)n(CC)c2cc(C3=NNC(=O)CC3)ccc12	0	0	0	0	75.4
Cc1ccccc1C(=O)Nc1nnc(SCC(=O)NC2CC2)s1	53	-	-	-	0
COc1ccc(C(=O)Nc2nnc(SCC(=O)NCc3ccco3)s2)c(OC)c1	59	-	-	-	0
CC(=O)Nc1cc(-c2cccc(C(=O)NCCN(C)C)c2)cn2c(-c3ccccc3)cnc12	0	-	-	-	-
CCOc1ccc(NC(=O)c2ccco2)cc1	55	0	0	0	0
O=C(Cc1ccccc1)Nc1nc(=O)c2ccccc2s1	0	0	0	0	0
SMILES	TRAIL sens C8	PPC-1+TRAIL kill	STAT3 inh	STAT1 blocker	Platelet DG rel
CNc1nc(-c2ccccc2)c2sccc2n1	0	-	-	-	-
COc1ccccc1C(=O)Nc1c[nH]c(=O)[nH]c1=O	0	-	-	-	96
Cc1ccc(C(=O)N/C(=C\c2ccc(-c3ccccc3[N+](=O)[O-])o2)C(=O)NCCCN2CCOCC2)cc1	56	-	-	-	0
O=C(c1cccc(Cl)c1)N1CCN(c2ncnc3c2cnn3-c2ccccc2)CC1	0	0	0	0	0
CCCC(=O)N1CCC1(C)C(=O)Nc1ccc2c(c1)OCCO2 (centres undefined)	0	-	-	-	-
O=C(O)CCCCCN1C(=O)C2CCCCC2C1=O (centres undefined)	0	0	0	0	0
Clc1ccc(-n2ncc3c(N4CCCC4)ncnc32)cc1	55	0	0	0	0
CC(C)c1ccc(NC(=O)Nc2nc(C(N)CCc3ccccc3)cs2)cc1 (centres undefined)	95	-	-	-	-
O=c1c(Br)c(Br)cnn1-c1ccccc1	97	0	0	0	-
O=C(Nc1ccccc1SC(=O)c1ccccc1)c1ccccc1	0	-	-	-	-
O=C(c1ccncc1)N1CCN(c2cc(-c3ccccc3)nc3cc(-c4cccc(Cl)c4)nn23)CC1	70	-	-	-	-
Cn1c(=O)n(C)c2cc(S(=O)(=O)NCc3ccccc3)ccc21	0	0	0	0	52
COc1ccc(C2CCCCC2SCC(=O)O)cc1OC (centres undefined)	0	-	-	-	-
CC(C)c1ccc(NC(=O)C2(C)Cc3c(-c4ccc(N(C)C)cc4)ccnc3O2)cc1 (centres undefined)	0	-	-	-	-
CCN1C(=O)/C(=C/C=C2/SCCN2C)SC1=S	0	0	59	0	0
CCCCNC(=O)C1(C)CCN1C(=O)c1cc(C)n(C(C)(C)C)n1 (centres undefined)	0	-	-	-	-
O=C1c2c(O)ccc(O)c2C(=O)c2c(NCCNCCO)ccc(NCCNCCO)c21	82	-	-	-	-
